In the library only some 9.6% were active in any assay of this set; here they are far more common.
Cav3 T inh: blocks human Cav3.2 T-type calcium channel. B-score at 10 µM. Cav3.2-expressing cells, Fluo-4 calcium fluorescence FDSS; stronger effect = lower value. 100,000 compounds, 4% hits. AID 449739;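 active = single-dose well whose peak fluorescence ratio is a statistical outlier from its plate by either plate-standardised score or position-corrected B-score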
PLAP activator: activators of human placental alkaline phosphatase; purified PLAP enzyme, luminescent substrate read-out; stronger effect = higher value; P05187; 96,000 compounds, 1.2% hits; AID 696; activation fold at 20 µM; in the data active = activation fold above about 2
Target sequence (P05187 whole entry, looked up): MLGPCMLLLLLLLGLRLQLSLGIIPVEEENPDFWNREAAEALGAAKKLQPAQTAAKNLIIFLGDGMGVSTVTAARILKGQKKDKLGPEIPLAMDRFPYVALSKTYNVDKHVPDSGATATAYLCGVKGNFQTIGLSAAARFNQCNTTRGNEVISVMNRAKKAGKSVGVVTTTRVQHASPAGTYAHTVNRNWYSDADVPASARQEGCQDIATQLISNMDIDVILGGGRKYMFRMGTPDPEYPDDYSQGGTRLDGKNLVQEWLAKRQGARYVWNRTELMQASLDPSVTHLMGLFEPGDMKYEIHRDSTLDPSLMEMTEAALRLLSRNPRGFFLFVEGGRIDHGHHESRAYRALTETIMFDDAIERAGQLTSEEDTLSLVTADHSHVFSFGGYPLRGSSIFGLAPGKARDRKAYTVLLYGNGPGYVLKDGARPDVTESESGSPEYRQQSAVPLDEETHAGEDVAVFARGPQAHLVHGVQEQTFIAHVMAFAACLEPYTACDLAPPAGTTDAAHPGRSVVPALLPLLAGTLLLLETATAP
PostGolgi yeast: growth inhibition of a yeast mutant, post-Golgi transport screen; inhibition, % at 10 µM; post-Golgi transport phenotypic cell assay; 98,000 compounds, 0.9% hits;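 also: yeast cells grown in 1536-well plates; yeast grown about 18 h at 30C before absorbance read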
PostGolgi ctrl: inhibits growth of the yeast control strain; inhibition, % at 10 µM; 98,000 compounds, 5% hits; efflux-deficient yeast background strain, growth absorbance A615, 16 h
hDAT+cocaine: modulates human dopamine transporter uptake under cocaine | Q01959 | LLC-PK1 hDAT cells, [14C]-dopamine uptake with cocaine IC80; actives deviate in either direction | B-score at 10 µM | 110,000 compounds, 1.3% hits;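 active = Z score or B-score, a plate-position-corrected score, falls beyond the plate's 99.7% confidence bounds, in either direction; inactive = both scores lie inside the 99.7% bounds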
Numbers stand for hits; . = inactive; / = no result given. Rule as the data show it, unless noted: active = inhibition above about 30%; inactive = the rest.

SMILES	Cav3 T inh	PLAP activator	PostGolgi yeast	PostGolgi ctrl	hDAT+cocaine
CCn1nc(C(=O)Nc2cccc3ccccc23)c(Cl)c1Cl	-5.7	.	.	.	.
CC(C)CCNC(=O)C(c1ccco1)N(CC1CCCO1)C(=O)Cn1nnc2ccccc21 (stereo not given)	.	/	.	.	.
Cn1cccc1/C=C1\CC(C(C)(C)C)C/C(=C\c2cccn2C)C1=O (stereo not given)	-9.1	.	.	.	.
COC(C/C=C/[C@H](O)[C@H](C)OCc1ccccc1)OC	.	/	/	/	.
COc1ccc(N2CCN(C(=O)CCc3ccc(S(=O)(=O)NC(C)C)cc3)CC2)cc1	.	/	/	/	.
Cc1c(NC(=O)COC(=O)C(c2ccc(Cl)cc2)C(C)C)c(=O)n(-c2ccccc2)n1C (stereo not given)	.	.	.	.	-7.9
O=C(CCc1nc(-c2ccccc2F)no1)NCCc1ccccc1Cl	-7.8	.	.	.	.
c1ccc(Cn2c(CNc3nc4ccccc4n3CCN3CCOCC3)nc3ccccc32)cc1	.	2.8	.	.	.
O=[n+]1c2c(n([O-])c3cc(F)c(F)cc31)CCCC2	.	.	.	.	.
CC(C)C(C)NC(=O)CSc1nc2scc(-c3ccco3)c2c(=O)n1-c1ccccc1 (stereo not given)	-5.4	.	.	.	.
Cc1cc(NC(=O)c2cc(C(C)C)on2)no1	.	.	.	.	.
Cc1nnc(SCC(=O)Nc2ccccc2NC(=O)CSc2nnc(C)s2)s1	.	.	.	.	.
O=C(N/N=C/c1cn(-c2ccccc2)nc1-c1ccc(F)cc1)c1ccc2c(c1)OCO2	/	.	.	.	.
C=CCn1c2ccccc2c2nnc(SCC(=O)Nc3c(C)n(C)n(-c4ccccc4)c3=O)nc21	3.8	.	.	.	3
CCCCCCc1cc2cc(C(N)=O)c(=N)oc2cc1O	-11	.	.	.	.
O=C(CCc1nc(-c2ccccc2F)no1)Nc1ccc(Oc2ccccc2)cc1	.	.	.	34	.
Cc1ccc(-c2nnc(CSc3nc(C(C)C)nc4sc(C)c(C)c34)o2)cc1	.	/	/	/	.
CCN1CCc2c(C#N)c(N3CCCCC3)nc(N3CCOCC3)c2C1	.	.	.	.	.
COc1ccc(Nc2ncc3c(n2)CC(c2ccc(OC)cc2)CC3=O)cc1 (stereo not given)	.	.	.	.	.
O=C(c1cc2c(s1)-c1ccccc1OC2)N1CCN(c2ccccc2)CC1	.	.	.	55	.
CC(C)NC(=O)c1ccc(CS(=O)(=O)c2ccc(Br)cc2)o1	.	.	.	.	.
Cc1cc(C)c(-c2cc(C(=O)Nc3c(C)n(C)n(-c4ccccc4)c3=O)[nH]n2)c(O)c1	.	2.2	.	.	.
Brc1ccc(C2Nc3cccc4cccc(c34)N2)o1	-5.4	.	.	.	.
CCn1c(SCC(=O)Nc2nc(-c3ccc(C)cc3)cs2)nnc1-c1ccccc1O	.	.	69.3	75.9	.
COc1ccc(-n2c(Cc3cccn3C)nnc2SCC(=O)N2CCCc3ccccc32)cc1	.	.	.	.	.
SMILES	Cav3 T inh	PLAP activator	PostGolgi yeast	PostGolgi ctrl	hDAT+cocaine
COc1ccc(-c2cc(=O)oc3cc(OCc4nn[nH]n4)ccc23)cc1	.	.	.	.	.
CCc1nc(SCc2nc3ccccc3[nH]2)c2oc3ccccc3c2n1	.	.	.	69	.
CCOC(=O)C(=Cc1ccc(-c2ccsc2C(=O)OC)o1)C(=O)OCC	.	.	.	.	.
CC(C)N1CC(O)=C(c2nc3ccccc3c(=O)[nH]2)C1=N	.	.	.	.	1.3
CCn1c(SCc2ccc(C)cc2)nnc1C1CCN(S(=O)(=O)c2ccc(OC)cc2)CC1	-4.8	.	.	.	.
Cc1ccc(-n2c(Cc3cccs3)nnc2SCC(=O)Nc2ccc(F)c(F)c2)cc1	.	.	.	.	.
O=C(Nc1ccc(C(F)(F)F)cc1Cl)c1ccc(Cn2cc(Br)cn2)o1	.	.	.	38.7	.
O=C1c2ccccc2-c2onc3ccc(NCc4ccco4)c1c23	-4.1	.	.	34	.
CCCCCc1c(C)nc(Nc2ccccc2)[nH]c1=O	.	.	.	.	.
CC(C)(C)NC(NC(=O)Cc1ccccc1)C(Cl)(Cl)Cl (stereo not given)	.	.	.	.	.
COC(=O)c1cc(=O)n(Cc2cccs2)c(=Nc2ccc(F)cc2)s1	.	/	/	/	.
COc1ccc(S(=O)(=O)N2CCN(c3ccc(C)cc3C)CC2)cc1OC	-6	.	.	.	.
COc1ccc(Nc2nc(NCc3ccco3)nc(N/N=C/c3ccccc3)n2)cc1	-7.6	.	.	.	.
O=C(CCn1nc(-c2ccccc2)ccc1=O)N1CCN(c2ccccn2)CC1	/	.	.	.	.
O=C(c1cnn2c(C(F)(F)F)cc(-c3cccs3)nc12)N1CCN(C(c2ccccc2)c2ccccc2)CC1	-4.22	/	/	/	.
CC(C)(C)c1cc(Br)ccc1OCC(=O)Nc1ncn[nH]1	.	.	.	30	.
Cc1cc(NC(=O)CSc2nnc(Cc3ccccc3)o2)no1	.	.	.	.	.
CC(C)(C)n1nc2c(c1NC(=O)COc1ccc(Cl)cc1)CSC2	-4.41	.	.	.	.
Cc1occc1-c1nnc(SCC(=O)Nc2ccccc2)n1CCc1ccccc1	.	.	.	.	.
NC(=O)c1sc2nc3c(c(-c4cccnc4)c2c1N)CCC3	.	/	/	/	-9.1
O=[N+]([O-])c1cccnc1NCCNc1ncc(C(F)(F)F)cc1Cl	.	.	.	35	.
CCCc1cc(=O)[nH]c(/N=C(/NC(=O)c2ccccc2)Nc2ccc3c(c2)OCCO3)n1	.	/	/	/	.
CCOc1ccc2c(c1)sc(=NC(=O)C1CC1)n2C	.	.	.	.	.
O=C(c1cc2nc(-c3cccs3)cc(C(F)(F)F)n2n1)N1CCCc2ccccc21	-4.81	.	.	.	.
C#CCOC(=O)CCCNc1ccc([N+](=O)[O-])cc1[N+](=O)[O-]	.	.	.	.	.
SMILES	Cav3 T inh	PLAP activator	PostGolgi yeast	PostGolgi ctrl	hDAT+cocaine
COCc1cc(Sc2cccc(Cl)c2Cl)nc(-c2ccccc2)n1	.	.	.	.	.
Cc1oc(-c2ccccc2)nc1CS(=O)CC(=O)N1CCc2ccccc2C1 (stereo not given)	.	.	.	.	.
CCCCCN(C(=O)CN(C)Cc1ccc(OC)cc1OC)c1c(N)n(CCCC)c(=O)[nH]c1=O	.	2.4	.	.	.
Cc1cc(C)nc(NC(=O)NS(=O)(=O)N2CCCCCC2)n1	.	.	.	.	.
CC(C)C1Oc2ccccc2N(CC(=O)NCCCN2C(C)CCCC2C)C1=O (stereo not given)	.	.	.	.	.
O=C(Nc1cc(N2CCOCC2)ncn1)Nc1cccc2ccccc12	.	.	.	.	.
CSc1nsc(SC)c1NC(=O)OCC1CCCO1 (stereo not given)	.	.	.	.	.
CCCCCCc1cc2cc(C(=O)NC)c(=N)oc2cc1O	-9.34	.	.	.	.
Cc1nc2ccc(S(=O)(=O)Nc3cc(-c4nc5cccnc5s4)ccc3C)cc2s1	.	/	/	/	.
CC1(C)CC(=NO)CC(C)(C)N1	.	.	.	.	.
Cc1ccc(SCc2[nH]nc3c2C2(C(=O)Nc4ccc([N+](=O)[O-])cc42)C(C#N)=C(N)O3)cc1 (stereo not given)	.	.	.	36	.

Screening results from PubChem.
